# Source: PubChem
# This is a sample that favours compounds with a hit; in the whole collection about 3.5% have one here.
# FBW7 act: activators of human E3 ligase FBW7; AlphaScreen FBW7–phospho-cyclin E peptide binding, activator screen; 650,000 compounds, 0.13% hits; Q969H0; AID 1259310; normalized activity (activation), % at 26.1 µM; in the data active means normalized activity above about 1.9%;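 further: purified mutant Fbw7 with reduced substrate affinity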
# Target sequence (Q969H0 whole entry, looked up): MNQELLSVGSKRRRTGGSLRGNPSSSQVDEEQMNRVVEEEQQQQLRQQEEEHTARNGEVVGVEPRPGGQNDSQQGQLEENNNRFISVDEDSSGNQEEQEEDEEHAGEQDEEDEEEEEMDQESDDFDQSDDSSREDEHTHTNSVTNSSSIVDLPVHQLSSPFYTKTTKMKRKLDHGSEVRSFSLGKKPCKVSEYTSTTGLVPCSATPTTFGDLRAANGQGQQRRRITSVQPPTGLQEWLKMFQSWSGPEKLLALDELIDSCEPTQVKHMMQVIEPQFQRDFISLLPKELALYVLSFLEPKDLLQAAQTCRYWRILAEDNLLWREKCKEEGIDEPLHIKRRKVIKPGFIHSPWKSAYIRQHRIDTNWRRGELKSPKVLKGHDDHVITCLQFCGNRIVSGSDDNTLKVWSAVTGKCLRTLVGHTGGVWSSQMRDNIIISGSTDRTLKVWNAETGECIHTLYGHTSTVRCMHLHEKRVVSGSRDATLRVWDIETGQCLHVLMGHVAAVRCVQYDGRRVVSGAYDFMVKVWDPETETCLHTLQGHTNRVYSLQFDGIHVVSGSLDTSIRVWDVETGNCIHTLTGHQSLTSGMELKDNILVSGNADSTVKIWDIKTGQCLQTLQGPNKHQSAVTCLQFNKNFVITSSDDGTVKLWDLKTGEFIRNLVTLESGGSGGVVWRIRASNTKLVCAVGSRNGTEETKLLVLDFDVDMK
# TEAD-YAP inh: TEAD-YAP interaction inhibition; HEK-TIYL cells, TEAD-Gal4/YAP UAS-luciferase luminescence; inhibition, % at 9.12 µM; 640,000 compounds, 1.4% hits; in the data active means inhibition above about 32%;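 further: 0% = median of test compound wells and 100% = reference inhibitor wells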
# MITF inh: inhibitors of human MITF; AlphaScreen MITF homodimerization, bead proximity signal; 650,000 compounds, 0.91% hits; O75030; inhibition, % at 2.6 µM; in the data active means inhibition above about 50%;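 further: 0% = vehicle wells with protein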
# GPR151 ag: activators of human GPR151; PathHunter beta-arrestin GPR151 cells, luminescence; activation, % at 11.2 µM; 650,000 compounds, 1% hits; AID 1508602; in the data active means activation above about 4.9%;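 further: 0% = median of compound wells and 100% = cells with positive control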
# * = called active by the depositor; ! = not active in a repeat.
SMILES,FBW7 act,TEAD-YAP inh,MITF inh,GPR151 ag
O=C(Nc1cccc(C(F)(F)F)c1)C1CC(=O)N(c2ccc(Br)cc2)C1 (centres undefined),0.3,10.1,6.8,-0.4
Cc1cc(C)cc(N=c2c([N+](=O)[O-])nn(-c3ccc4c(c3)OCCO4)n2O)c1,-0.3,-2.9,8.6,2.1
Cc1cc(C(=O)COC(=O)c2ccc(O)cc2O)c(C)n1-c1ccccc1,-0.1,63.9*,9.5,-0.8
Cc1ccc(S(=O)(=O)N2CCCCC2CCNC(=O)C(=O)NCCc2ccco2)cc1 (centres undefined),0.1,47.3*,5.0,0.2
COc1ccc(Cc2nc(-c3ccc(OC)c(OC)c3)no2)cc1OC,0.0,-8.3,1.0,1.9
O=C(Nc1nnc(-c2ccc(F)cc2)o1)c1cccc(C(F)(F)F)c1,-0.1,69.4*,-8.4,1.1
O=C(CN1C(=O)C2C3C=CC(C3)C2C1=O)Nc1cc(C(F)(F)F)cc(C(F)(F)F)c1 (centres undefined),-0.1,-11.2,0.9,2.2
COc1cc(/C=C2\SC(=S)N(CCCC(=O)O)C2=O)ccc1O,0.0,62.0*,4.7,1.8
CCOCCOC(=O)c1ccc(NC(=O)c2ccc(C(C)(C)C)cc2)cc1,0.3,68.6*,2.6,0.2
CC(C)n1cnc2c(NCc3ccccc3)nc(-c3ccc(C(N)=O)cc3)nc21,0.1,8.8,-6.0,1.4
c1cncc(CNc2ccn3ncc(-c4cccc5ccccc45)c3n2)c1,0.1,-8.3,8.3,0.2
O=C1CCCC2=C1C(c1cccc(O)c1)NC(=S)N2 (centres undefined),0.1,64.6*,-22.0,0.8
O=C(c1ccccc1)n1c2ccccc2c2ccccc21,0.3,36.2*,18.1,-0.2
OCCNc1ccnc(N2CCCC2CO)n1 (centres undefined),0.1,-0.4,-3.3,0.2
CC12CNCC(C)(CN(Cc3ccccc3)C1)C2=O,-0.2,6.2,0.8,-0.5
O=C(C1CC1)N1CC(c2nc(-c3ccccc3)no2)C1,-0.1,-15.6,5.1,-0.9
O=C1CC(c2ccccc2C(F)(F)F)C2=C(CC(c3ccc(F)cc3)CC2=O)N1 (centres undefined),-0.3,-8.1,-9.0,0.7
Cc1oc(-c2ccc(Cl)cc2)nc1CN1CCCC(C(=O)NCc2cccnc2)C1 (centres undefined),0.8,45.7*,12.4,-0.8
COc1cc(/C(C)=N/Nc2ccccc2C(=O)O)cc(OC)c1OC,0.6,-40.5,6.1,0.7
Cn1c2c(c(=O)n(C)c1=O)C(C(F)(F)F)(C(F)(F)F)N=C(c1ccc(Cl)cc1)N2,0.3,93.5*,-7.3,0.8
COc1cc([N+](=O)[O-])ccc1N/C(N)=N/c1nc(C)cc(C)n1,0.1,56.8*!,-19.6,0.1
CCSCCOC(=O)c1[nH]c2c(c1C)C(=O)CC(c1cccs1)C2 (centres undefined),0.1,55.0*,12.4,-0.5
CCOC(=O)CSc1nc2c(sc(=S)n2-c2ccc(Cl)c(C)c2)c(=O)n1-c1ccccc1OC,2.1*,-8.6,24.9,0.8
COc1cccc(NC(=O)C2CCCC2)c1,0.0,-3.0,-2.6,1.1
CCc1nc(C)cn1S(=O)(=O)c1cc(Br)c(C)cc1OC,0.1,-5.1,13.4,4.5
SMILES,FBW7 act,TEAD-YAP inh,MITF inh,GPR151 ag
CC1CCc2nc(N)c(C#N)c(-c3cccnc3)c2C1 (centres undefined),1.9*,50.0*,18.9,-0.1
CCOc1ccc2nc(N3CCCC3)sc2c1,-0.2,42.5*,3.1,-2.0
CC(=O)c1cccc(NC(=O)/C(=C/c2ccccc2)NC(=O)c2ccccc2)c1,-0.3,-4.6,-1.9,0.7
CCOC(=O)c1cc2cccc(NS(=O)(=O)c3ccc(OC)cc3)c2[nH]1,-0.1,52.3*,-4.0,0.0
c1ccc2[nH]c(-c3cc(-c4cc(-c5nc6ccccc6[nH]5)c5ccccc5n4)nc4ccccc34)nc2c1,0.1,82.0*,11.4,-9.7
c1cc(-n2cnc3c(Nc4ccc(N5CCOCC5)cc4)nc(Nc4ccc(N5CCOCC5)cc4)nc32)cs1,0.2,34.8*,14.5,-1.9
CC(C)CCC(=O)NCC1Cc2cccc(-c3ncccn3)c2O1 (centres undefined),0.2,6.5,17.1,-0.4
O=C1CCCC2=C1C(c1cc(Br)ccc1O)C1C(=O)c3ccccc3C1=N2 (centres undefined),-0.3,49.6*,16.4,3.1
N#Cc1c(NC(=O)/C=C/c2ccccc2)sc2c1CCCC2,-0.1,7.7,-4.8,1.4
O=C(O)C1C2CCC(C2)C1C(=O)NCc1ccccn1 (centres undefined),-0.1,-4.3,-6.4,1.5
O=C(Nc1cccnc1)c1ccc([N+](=O)[O-])cc1Cl,0.1,-5.6,-8.5,-1.4
CCC(Sc1nnc(-c2ccccc2)n1N)C(=O)O (centres undefined),0.1,-0.1,3.1,-1.0
COc1ccc(-c2nc3ncnc(Nc4ccc(NC(C)=O)cc4)c3[nH]2)cn1,0.1,11.8,22.3,0.5
CN(Cc1ccccc1)S(=O)(=O)c1cc(C(=O)Nc2ccc(Br)cc2)ccc1F,0.1,40.8*,-2.3,1.0
COc1ccccc1-c1cc2ccccc2oc1=O,0.1,-12.6,2.5,-0.2
COC(=O)NNC(=O)c1cc([N+](=O)[O-])cc([N+](=O)[O-])c1,-0.1,0.2,-7.5,0.2
COc1ccc(CCNc2ncnc3sccc23)cc1,-0.1,48.8*,-11.0,1.9
COC(=O)C(C)Sc1nc2c(c(=O)n1-c1ccc(Cl)cc1)SCC2 (centres undefined),-0.1,-12.4,-1.2,-0.2
CCOc1ccc(OCCOn2nnc3ccccc32)cc1,0.2,-46.9,1.1,-1.0
CC(=O)Cn1nnc(-c2ccccc2)n1,-0.1,-10.1,1.6,-0.6
Cc1nc(SCC(=O)Nc2nc3ccccc3s2)c(C#N)c(C)c1C,0.1,95.0*,-4.4,2.6
COc1ccccc1Nc1nc2nonc2nc1Nc1cccc(Br)c1,-0.3,21.0,2.4,0.2
COc1ccc(OC)c(CN(C)CCc2ccccn2)c1,0.2,-0.7,40.4,3.3
CC(=O)Oc1ccc2c(c1)O/C(=C\c1sccc1C)C2=O,-0.2,87.6*,4.0,-5.0
CC(=O)C1=C(C)NC(SCC(=O)c2ccccc2)=C(C#N)C1c1ccco1 (centres undefined),0.9,-18.6,14.0,-0.7
SMILES,FBW7 act,TEAD-YAP inh,MITF inh,GPR151 ag
COc1ccc(S(=O)(=O)Nc2ccc(-c3nnc4n3CCCCC4)cc2)cc1,-0.2,-1.2,-3.3,0.8
O=C(CCN1C(=O)c2cccc3cccc(c23)C1=O)N1CCN(c2ccccc2F)CC1,1.0,-7.1,12.5,-1.5
CCN(CC)c1ccc(/C=C2/SC(=S)N(CCC(=O)OC)C2=O)cc1,0.1,61.6*,16.3,0.4
COc1ccc(/C(N)=N/OC(=O)c2ccc(OC(C)=O)cc2)cc1OC,0.0,20.9,-16.9,-3.6
Brc1ccc(-c2nc(-c3ccccn3)no2)cc1,-0.1,90.3*,4.2,-10.5
CCOC(=O)c1ccc(NC(=O)Nc2sc3c(c2-c2nc4ccccc4s2)CCCC3)cc1,0.0,3.8,1.9,-0.7
CCOC(=O)C1=C(C)N=c2s/c(=C\c3ccc(-c4cccc([N+](=O)[O-])c4)o3)c(=O)n2C1c1ccccc1OC (centres undefined),0.3,2.5,10.4,-1.7
